High-throughput results from PubChem.
The list is not random: actives were taken first. Their share in the collection is about 4.1%.
MazEF act: increases E. coli MazEF RNase cleavage of RNA; FAM/BHQ RNA-DNA oligo cleavage fluorescence, 5 h; activation, % at 20 µM; 0.32% of 350,000 active; AID 504720; in the data active = activation above about 50%
Target sequence (P0AE70 whole entry, looked up): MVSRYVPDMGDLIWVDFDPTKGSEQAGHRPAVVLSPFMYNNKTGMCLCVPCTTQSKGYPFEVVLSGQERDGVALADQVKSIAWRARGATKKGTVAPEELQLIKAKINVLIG
Anthrax LF inh2: anthrax lethal factor protease inhibition; P15917; multiplex microsphere protease cleavage assay, LF; inhibition, % at 10 µM; 0.12% of 360,000 active; AID 588501; also: plate controls were buffer without enzyme for full effect and enzyme alone for no effect
BoNT F protease: blocks Botulinum neurotoxin F light chain protease; Multiplex microsphere protease cleavage assay, flow cytometry; inhibition, % at 10 µM; 0.22% of 360,000 active; AID 588497; in the data active = inhibition above about 35%, passing the limit was not always enough; inconclusive = no clear call, values can overlap the other calls; also: plate controls were buffer without enzyme for full effect and enzyme alone for no effect
BoNT A protease: blocks Botulinum neurotoxin A light chain protease. 0.17% of 360,000 active. inhibition, % at 10 µM. multiplex microsphere protease substrate cleavage, flow cytometry; also: plate controls were buffer without enzyme for full effect and enzyme alone for no effect
DUSP3 inh: inhibitors of human VHR1 phosphatase (DUSP3) | P51452 | recombinant VHR phosphatase, pNPP absorbance | inhibition, % at 13.3 µM | 0.52% of 290,000 active | AID 1654; in the data active = inhibition above about 50%
Target sequence (P51452 whole entry, looked up): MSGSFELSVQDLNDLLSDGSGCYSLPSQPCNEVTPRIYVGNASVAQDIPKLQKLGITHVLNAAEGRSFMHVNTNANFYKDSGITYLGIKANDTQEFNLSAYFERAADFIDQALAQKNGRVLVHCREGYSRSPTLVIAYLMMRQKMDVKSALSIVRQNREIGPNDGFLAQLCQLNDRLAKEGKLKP
Bead autofluor: counter-screen for toxin protease inhibitors: compound fluorescence. AID 624483. fluorescence intensity (no concentration beside the values). 3.1% of 360,000 active. compound autofluorescence counterscreen, microsphere flow cytometry; hits give high values; in the data active = fluorescence intensity above about 16000; inconclusive = no clear call, values can overlap the other calls
The depositor's hits bear a star; ? = inconclusive; . = no result given. Rule as the data show it, unless noted: active = inhibition above about 30%; inconclusive = no clear call, values can overlap the other calls; inactive = below that.

SMILES | MazEF act | Anthrax LF inh2 | BoNT F protease | BoNT A protease | DUSP3 inh | Bead autofluor
O=C(O)c1cocc1C(=O)O | 6.0 | -1.3 | 0.0 | 0.0 | . | 3870
CCN(CC)CCCNC(=O)c1oc2ccc(S(=O)(=O)N3CC(C)CC(C)C3)cc2c1C (stereo not drawn) | 11.0 | -5.6 | 5.4 | -1.0 | 21.4 | 3970
O=C(/C=C/c1ccc(Br)cc1)NC1CCCCCC1 | 8.4 | 1.4 | -0.2 | -1.7 | 13.2 | 21525*
CCN(C(=O)c1ccc(NC(C)=O)cc1)c1ccccc1 | 0.7 | 0.2 | 2.7 | 4.1 | 6.4 | 21341*
O=C1COc2ccc(S(=O)(=O)CCC(=O)N3CCN(c4cccc(C(F)(F)F)c4)CC3)cc2N1 | -4.3 | 0.7 | 6.9 | 0.6 | 9.7 | 5450
COC(=O)CNC(=O)CNC(=O)Nc1ccccc1 | 2.0 | 2.1 | 2.0 | ? | -1.0 | 19345*
Cc1cc(C)n(CC(O)COc2ccccc2[N+](=O)[O-])n1 (stereo not drawn) | 0.7 | -0.6 | -2.4 | 0.2 | 56.2* | 2090
Cc1ccc(S(=O)(=O)N(C)Cc2cc3ccccc3[nH]c2=O)cc1 | 1.7 | -9.2 | -1.9 | 0.4 | -9.5 | 22031*
COc1ccc(CNCCNC(=O)c2nonc2N)cc1OC | -54.9 | -8.9 | ? | 0.3 | 9.4 | ?
Cc1cc(C)nc(N/C(=N\S(=O)(=O)Cc2ccccc2)Nc2cccc(Cl)c2C)n1 | 7.9 | -1.9 | -0.8 | 0.0 | 11.3 | 21814*
O=C(Nc1cnccn1)c1ccc(Cl)cc1 | -1.8 | 6.7 | -6.9 | -1.6 | 10.0 | 3838
Cc1ccccc1S(=O)(=O)NC(=O)C1(C)CCN1C(=O)C(C)(C)c1ccccc1 (stereo not drawn) | . | -7.6 | 1.8 | -1.0 | . | 3681
COc1ccc2c(c1)NC(=O)CC(c1ccccc1)=N2 | -3.4 | -5.2 | -1.5 | -0.8 | -15.9 | 23168*
COc1ccc(CNC(=O)CCNC(=O)c2ccco2)cc1OC | -0.9 | 1.8 | 9.3 | 4.4 | . | 4334
Cc1nc(=S)n(-c2ccccc2)[nH]1 | -3.3 | -3.9 | ? | -0.5 | 2.9 | 4287
Cc1ccc(N2C(=O)CSC23C(=O)Nc2ccccc23)cc1 (stereo not drawn) | -0.1 | -5.6 | -10.0 | -0.1 | 4.0 | ?
O=C(CC(C(=O)N1CCc2ccccc21)n1ccnc1)NCC1CCCO1 (stereo not drawn) | 7.4 | -0.5 | 2.4 | 3.7 | -18.6 | 22602*
CC(=O)Nc1ccc(S(=O)(=O)N(C)CC(=O)OC2CCCCC2=O)cc1 (stereo not drawn) | 2.5 | -5.5 | 1.3 | 0.4 | . | 2885
O=C(Nc1nnc(-c2ccccc2)s1)c1cc(S(=O)(=O)N2CCOCC2)c(Cl)cc1Cl | 1.4 | -1.7 | 1.0 | ? | 15.6 | 23535*
CC/C(=N\NC(=O)Cc1ccc(Br)cc1)c1cccs1 | -1.9 | 1.7 | -3.2 | 2.2 | 50.2* | 5798
COc1ccc(CNc2nc3ccccc3n2CCN2CCCCC2)c(OC)c1 | 3.2 | -4.9 | 6.3 | 3.5 | 7.1 | 15231
CC(=N)c1c(O)c2ccccc2oc1=O | -0.2 | -9.0 | -3.4 | -0.2 | 8.4 | 4215
Cc1cc2c3c(c1)C1(C(=O)N3C(C)(C)CC2C)C(C#N)=C(N)Oc2n[nH]c(C)c21 (stereo not drawn) | -9.7 | 2.1 | 0.7 | ? | 13.1 | 21117*
CSc1nnc(-c2ccc(S(=O)(=O)N3CCOCC3)cc2)n1C | 2.3 | 1.6 | 20.6 | -1.5 | 21.1 | 3730
CCCCn1c(N)c(N(Cc2ccccc2OC)C(=O)C(C)Oc2cccc(Cl)c2)c(=O)[nH]c1=O (stereo not drawn) | -1.3 | -6.6 | -0.3 | -0.2 | . | 3993
SMILES | MazEF act | Anthrax LF inh2 | BoNT F protease | BoNT A protease | DUSP3 inh | Bead autofluor
CNc1nc(SCc2ccccc2)nc(N2CCOCC2)n1 | -5.5 | -2.8 | -8.8 | -0.9 | -9.6 | 11491
Cc1cccc(N2C(=O)c3cccc4c(N(C)CCO)ccc(c34)C2=O)c1 | 78.0* | -0.4 | 3.6 | 4.7 | 5.0 | 11358
CC(c1ccccc1)N1CCn2c(nc3cc(NC(=O)NC4CCCCC4)ccc32)C1 (stereo not drawn) | 11.1 | -6.4 | -22.3 | 12.7 | 89.8 | 19391*
Cc1ccccc1-c1nc(CN2CCC(C(=O)NCCCN3CC(C)CC(C)C3)CC2)c(C)o1 (stereo not drawn) | 7.4 | -1.6 | -0.5 | 0.1 | 27.0 | 22754*
Cc1cc(C)nc(/N=C(\N)C2=C(O)CC(C)(C)CC2=O)n1 | 1.4 | -2.1 | -3.8 | -0.5 | 12.8 | 21038*
CCOc1cccc(CNC2CN3CCC2CC3)c1 (stereo not drawn) | 9.5 | -2.0 | -1.4 | ? | 24.9 | 16409*
COC(=O)c1cccc(NC(=O)Cn2cnc3ccccc3c2=O)c1 | -2.5 | -2.2 | 6.5 | 1.1 | 9.7 | 5861
CS(=O)(=O)c1nc(S(=O)(=O)c2ccc(Cl)cc2)c(N2CCCCCC2)s1 | 2.9 | -1.1 | 1.7 | -1.8 | -8.2 | 5750
